Assay results published in PubChem BioAssay.
Active and inactive are the calls of the source.

Legend:
[1] = E. coli DRC41 culture turbidity changes, primary screen, E. coli filamentation inducer project, strain DRC41, OD650, 48 h (AID 1152);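 further: E. coli MC1000 strain DRC41 lacking acrAB efflux pump and sulA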; conditions: E. coli DRC41 (acrAB sulA), higher = more signal, called active from +8 up or from −8 down
[2] = small-molecule binders of probe aLefty1, primary screen, biochemical, small-molecule microarray, 635/667 nm fluorescence (AID 1153); conditions: higher = more signal;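 further: score merges spot fluorescence with signal-to-noise ratio from the scanned slide images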
[3] = PSAC antagonists in infected red cells, primary screen, cell-based, P. falciparum Indochina, OD700, 1 h (AID 1154); conditions: P. falciparum Indochina infected RBC osmotic lysis, higher = more signal, called active from +8 up or from −8 down
[4] = PSAC antagonists in infected red cells, primary screen, cell-based, P. falciparum Indochina, OD700, 2 h (AID 1155);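 further: lysis reports solute entry through the parasite surface anion channel PSAC; channel blockers reduce lysis of infected cells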; conditions: P. falciparum Indochina infected erythrocytes, osmotic lysis OD700; higher = more signal, called active from +8 up or from −8 down
[5] = osmotic lysis modulators in infected erythrocytes, primary screen, PSAC antagonist project, cell-based, P. falciparum Indochina, OD700, 3 h (AID 1156); conditions: higher = more signal, called active from +8 up or from −8 down
[6] = PSAC antagonists in infected red cells, primary screen, cell-based, P. falciparum Indochina, OD700, 18 h (AID 1157); conditions: P. falciparum Indochina infected erythrocytes, osmotic lysis OD700, 18 h; higher = more signal, called active from +8 up or from −8 down
[7] = modulators of S6 phosphorylation in cells, primary screen, cell-based, A549, cytoblot, luminescence, serum-stimulated (AID 1158); conditions: A549 phospho-S6 cytoblot, 5 h, higher = more signal;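 further: serum-stimulated A549 lung adenocarcinoma cells; signal is phosphorylated S6 detected by cytoblot immunostaining with HRP secondary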
[8] = molecular target: NADPH oxidase 2 (Homo sapiens) (UniProt P04839); assay: NOX2-dependent H2O2 signal modulators, primary screen, NOX inhibitor project, cell-based, HEK293-NOX2, PMA-stimulated, Amplex Red fluorescence (AID 1159); conditions: 45 min, higher = more signal, called active from +8 up or from −8 down; further: test concentration not given here
[9] = molecular target: NADPH oxidase 4 (Homo sapiens) (UniProt Q9NPH5); assay: NOX4-dependent H2O2 signal modulators, primary screen, NOX inhibitor project, cell-based, HEK293-NOX4, tetracycline-induced, Amplex Red fluorescence (AID 1160); conditions: 45 min, higher = more signal, called active from +8 up or from −8 down
[10] = molecular target: NADPH oxidase 5 (Homo sapiens) (UniProt Q96PH1); assay: NOX5-dependent H2O2 signal modulators, primary screen, NOX inhibitor project, cell-based, HEK293-NOX5, Amplex Red fluorescence (AID 1161); conditions: HEK293-NOX5, ionomycin, 45 min, higher = more signal
[11] = A549 cell viability effects, profiling panel, calcein-AM fluorescence, 48 h, basal (AID 1162); conditions: higher = more signal; further: test concentration not given here
[12] = adipocyte viability effects, profiling panel, cell-based, 3T3-L1 adipocytes, calcein-AM fluorescence, 48 h, basal (AID 1163); conditions: 3T3-L1 adipocytes viability, higher = more signal; further: test concentration not given here
[13] = HepG2 cell viability effects, profiling panel, calcein-AM fluorescence, 48 h, basal (AID 1164); conditions: higher = more signal; further: test concentration not given here
[14] = MM1S cell viability effects, profiling panel, calcein-AM fluorescence, 48 h, basal (AID 1165); conditions: higher = more signal;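 further: viability of MM1S multiple myeloma cells under basal unstimulated conditions; test concentration not given here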
[15] = basal RPMI8226 viability, no added stimulus, profiling panel, cell-based, calcein-AM fluorescence, 48 h, PK04 Diversity Set (AID 1166); conditions: RPMI8226 myeloma viability, higher = more signal;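 further: cells grown under basal conditions without added stimulus; test concentration not given here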
[16] = basal HepG2 mitochondrial membrane potential changes, profiling panel, cell-based, JC-1 fluorescence, 24 h, 100 nL compound (AID 1167); conditions: higher = more signal; further: test concentration not given here
[17] = basal 3T3-L1 adipocyte mitochondrial potential changes, profiling panel, cell-based, JC-1 fluorescence, 3T3-L1 adipocytes, 24 h, 100 nL compound (AID 1168); conditions: JC-1 mitochondrial fluorescence, higher = more signal, called active from +8 up or from −8 down; further: test concentration not given here
[18] = basal RPMI8226 mitochondrial membrane potential changes, profiling panel, cell-based, JC-1 fluorescence, 24 h, 100 nL compound (AID 1169); conditions: RPMI8226 myeloma, JC-1 mitochondrial potential fluorescence, higher = more signal; further: test concentration not given here
[19] = basal MM1S mitochondrial membrane potential changes, profiling panel, cell-based, JC-1 fluorescence, 24 h, 100 nL compound (AID 1170); conditions: higher = more signal; further: test concentration not given here
[20] = A549 lung cancer cell viability effects, profiling panel, resazurin fluorescence, 24 h, PK04 Diversity Set (AID 1171); conditions: higher = more signal, called active from +8 up or from −8 down; further: test concentration not given here

Chain of NADPH oxidase 4 (Homo sapiens) (Q9NPH5 whole entry, looked up): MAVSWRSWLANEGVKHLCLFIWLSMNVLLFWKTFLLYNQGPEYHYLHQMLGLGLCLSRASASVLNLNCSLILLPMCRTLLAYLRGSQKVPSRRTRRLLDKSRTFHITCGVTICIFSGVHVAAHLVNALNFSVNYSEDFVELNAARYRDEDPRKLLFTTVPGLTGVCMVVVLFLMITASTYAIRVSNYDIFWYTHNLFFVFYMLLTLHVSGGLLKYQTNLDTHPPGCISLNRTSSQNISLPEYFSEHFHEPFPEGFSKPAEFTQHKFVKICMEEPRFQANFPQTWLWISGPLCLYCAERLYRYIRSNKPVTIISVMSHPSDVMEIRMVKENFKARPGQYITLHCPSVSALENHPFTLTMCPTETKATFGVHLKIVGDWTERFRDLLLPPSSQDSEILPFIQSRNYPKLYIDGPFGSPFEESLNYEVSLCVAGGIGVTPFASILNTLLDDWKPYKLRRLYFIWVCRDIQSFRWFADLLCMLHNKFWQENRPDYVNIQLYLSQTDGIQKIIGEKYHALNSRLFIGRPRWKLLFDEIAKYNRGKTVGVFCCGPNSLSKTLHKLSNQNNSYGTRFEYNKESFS
Chain of NADPH oxidase 2 (Homo sapiens) (P04839 whole entry, looked up): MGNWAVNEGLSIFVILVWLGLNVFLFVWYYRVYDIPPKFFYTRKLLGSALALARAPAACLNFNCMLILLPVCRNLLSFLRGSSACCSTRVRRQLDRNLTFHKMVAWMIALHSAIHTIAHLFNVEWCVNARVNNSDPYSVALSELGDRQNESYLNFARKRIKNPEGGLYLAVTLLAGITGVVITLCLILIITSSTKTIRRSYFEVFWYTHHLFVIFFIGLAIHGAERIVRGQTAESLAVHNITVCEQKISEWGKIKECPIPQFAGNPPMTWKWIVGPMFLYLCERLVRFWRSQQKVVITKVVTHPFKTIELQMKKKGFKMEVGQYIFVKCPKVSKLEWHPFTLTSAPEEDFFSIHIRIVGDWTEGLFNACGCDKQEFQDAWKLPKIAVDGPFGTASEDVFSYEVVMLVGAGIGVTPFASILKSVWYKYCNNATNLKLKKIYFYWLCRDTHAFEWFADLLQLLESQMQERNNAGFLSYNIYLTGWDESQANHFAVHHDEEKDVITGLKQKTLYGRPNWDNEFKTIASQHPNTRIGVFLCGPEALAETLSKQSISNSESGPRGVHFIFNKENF
Chain of NADPH oxidase 5 (Homo sapiens) (Q96PH1 whole entry, looked up): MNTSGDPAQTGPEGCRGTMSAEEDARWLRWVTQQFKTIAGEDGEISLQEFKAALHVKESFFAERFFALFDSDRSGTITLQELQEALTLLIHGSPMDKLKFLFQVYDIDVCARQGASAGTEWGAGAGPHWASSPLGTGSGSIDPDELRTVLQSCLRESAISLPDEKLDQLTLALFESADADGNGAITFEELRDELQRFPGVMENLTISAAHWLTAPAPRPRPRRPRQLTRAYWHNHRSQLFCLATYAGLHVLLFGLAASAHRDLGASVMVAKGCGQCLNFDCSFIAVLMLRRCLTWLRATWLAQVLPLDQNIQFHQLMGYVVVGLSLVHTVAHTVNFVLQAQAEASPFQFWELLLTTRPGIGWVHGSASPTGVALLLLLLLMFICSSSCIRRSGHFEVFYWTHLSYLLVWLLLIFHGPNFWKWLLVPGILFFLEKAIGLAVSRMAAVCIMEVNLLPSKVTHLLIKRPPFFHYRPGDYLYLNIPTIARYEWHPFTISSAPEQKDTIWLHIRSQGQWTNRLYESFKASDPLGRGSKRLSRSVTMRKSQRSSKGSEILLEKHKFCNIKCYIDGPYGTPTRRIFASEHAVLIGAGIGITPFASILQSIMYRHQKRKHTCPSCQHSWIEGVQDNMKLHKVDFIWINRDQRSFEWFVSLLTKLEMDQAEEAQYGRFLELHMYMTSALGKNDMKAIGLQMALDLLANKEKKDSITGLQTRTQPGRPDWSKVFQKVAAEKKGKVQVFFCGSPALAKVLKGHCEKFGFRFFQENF

| Structure (SMILES) | z-score [1] | composite z-score [2] | z-score [3] | z-score [4] | z-score [5] | z-score [6] | z-score [7] | z-score [8] | z-score [9] | z-score [10] | z-score [11] | z-score [12] | z-score [13] | z-score [14] | z-score [15] | z-score [16] | z-score [17] | z-score [18] | z-score [19] | z-score [20] |
| --- | --- | --- | --- | --- | --- | --- | --- | --- | --- | --- | --- | --- | --- | --- | --- | --- | --- | --- | --- | --- |
| CC(C)NC(=O)[C@@H]1c2ccccc2C(=O)N(CC23CC4CC(CC(C4)C2)C3)[C@H]1c1ccc(CO)cc1 | 1.47 (inactive) | 0.433 | 1.63 (inactive) | -0.315 (inactive) | -0.143 (inactive) | -0.853 (inactive) | 1.31 | 0.357 (inactive) | 0.318 (inactive) | -1.82 | 1.39 | 0.885 | 1.29 | -0.0705 | 0.301 | 1.83 | -0.459 (inactive) | 0.433 | -0.624 | 1.18 (inactive) |
| O=C1C[C@@H](O)[C@@H](O)[C@@H]2[C@@H]3C(=O)N(c4cccc(Oc5ccccc5)c4)C(=O)[C@@H]3CC[C@@H]12 | -0.268 (inactive) | -0.0652 | 0.956 (inactive) | -0.329 (inactive) | 0.406 (inactive) | 0.0818 (inactive) | -0.363 | -0.837 (inactive) | -0.154 (inactive) | 0.558 | 0.494 | -0.202 | -0.323 | 0.309 | -0.0677 | -0.0107 | 0.615 (inactive) | 0.54 | 0.531 | -0.187 (inactive) |
| CC(C)=NOCc1ccc(-c2cc(-c3ccccc3)no2)cc1 | 0.433 (inactive) | -0.283 | 0.251 (inactive) | 0.367 (inactive) | -0.201 (inactive) | -0.0729 (inactive) | 0.321 | -2.54 (inactive) | 0.311 (inactive) | -0.0709 | 0.947 | 0.0379 | 0.433 | 0.283 | -1.14 | -0.49 | -0.618 (inactive) | 0.825 | -0.152 | -0.589 (inactive) |
| COc1ccc(O[C@H]2C=C[C@@H](c3ccccc3)O[C@@H]2COC(=O)CCC(C)=NO[C@@H](C)c2cc(-c3c(C)cc(C)cc3C)no2)cc1 | 0.409 (inactive) | -0.378 | 0.595 (inactive) | 0.322 (inactive) | 0.488 (inactive) | 0.245 (inactive) | -0.0348 | 1.18 (inactive) | -0.00862 (inactive) | -1.09 | -0.845 | 0.0504 | 0.033 | 0.0731 | -0.644 | 0.48 | -1.34 (inactive) | 0.129 | -0.424 | 1.8 (inactive) |
| CC(CCC(=O)OC[C@H]1O[C@H](C#Cc2ccccc2)C=C[C@@H]1Oc1ccc(C)cc1)=NOC[C@@H](O)[C@H]1O[C@@H]2OC(C)(C)O[C@@H]2[C@H]1O | 0.715 (inactive) | -0.193 | 14.2 (active) | 1.9 (inactive) | 0.0766 (inactive) | 1.05 (inactive) | 0.078 | -1.55 (inactive) | -0.00198 (inactive) | -1.2 | 0.0105 | -0.0958 | 0.0263 | -0.567 | -1.53 | -0.791 | -0.649 (inactive) | -0.0641 | -1.26 | -0.042 (inactive) |
| COc1ccc(O[C@@H]2[C@H](O)CO[C@H]2C=CC#Cc2ccccc2)cc1 | -0.939 (inactive) | -0.147 | 2.74 (inactive) | 0.488 (inactive) | 0.356 (inactive) | 0.0508 (inactive) | -0.367 | 0.0749 (inactive) | 1.23 (inactive) | 1.46 | -0.128 | 0.392 | 0.0395 | -2.54 | -0.0849 | -0.445 | -0.403 (inactive) | 0.617 | 0.113 | 0.357 (inactive) |
| COC(=O)CC=C[C@@H](C)[C@H](OC)c1ccccc1Br | -0.119 (inactive) | -0.245 | 0.727 (inactive) | 0.716 (inactive) | 0.216 (inactive) | 0.367 (inactive) | -0.0689 | -0.524 (inactive) | 0.055 (inactive) | -0.297 | 0.408 | -0.662 | 0.99 | -0.154 | -1.15 | 0.845 | -0.288 (inactive) | 0.0131 | -0.515 | -0.0428 (inactive) |
| CN1C(=O)C2C=CC(C(O)c3ccc(Br)cc3)N(N(c3ccccc3)c3ccccc3)C2C1=O (stereo not given) | -1.19 (inactive) | 0.446 | 15.4 (active) | 3.08 (inactive) | 0.948 (inactive) | 1.76 (inactive) | -0.0423 | 1.2 (inactive) | 0.184 (inactive) | 0.24 | 1.78 | -0.658 | 1.37 | 0.0222 | -0.574 | 0.232 | -1.07 (inactive) | 0.343 | -0.654 | -0.335 (inactive) |
| COCCCNC(=O)[C@]1(CCC(=O)OC(C)(C)C)N=C(c2ccc(OCCCO)cc2)O[C@@H]1c1ccccc1N=[N+]=[N-] | 0.734 (inactive) | 0.483 | 32.7 (active) | 29.9 (active) | 4.05 (inactive) | 7.68 (inactive) | 0.0838 | -2.44 (inactive) | 1.59 (inactive) | -2.19 | -0.771 | 0.463 | -0.0574 | -0.744 | -0.387 | 1.75 | 3.61 (inactive) | -0.69 | -0.984 | 0.576 (inactive) |
